Results from PubChem BioAssay (NCI).
About 83,000 compounds went through this panel and 20% of them were active in at least one assay; those are over-represented in the sample as a whole.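 96-well plates, one dose, 48 hours. Percent growth reported; active if below 10.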 Values without a mark were called inactive. Calls of active or inactive are those of the source.

Legend:
Experiment in all cases: NCI-60 one-dose screen, 48 h (100 = growth as untreated, 0 = no growth, -100 = all killed)
Settings in all cases: 10 µM unless noted
SR leukemia = tested on: SR leukemia
RPMI-8226 leukemia = tested on: RPMI-8226 leukemia
OVCAR-8 ovarian = tested on: OVCAR-8 ovarian
OVCAR-5 ovarian = tested on: OVCAR-5 ovarian
OVCAR-4 ovarian = tested on: OVCAR-4 ovarian
SK-OV-3 ovarian = tested on: SK-OV-3 ovarian
IGROV1 ovarian = tested on: IGROV1 ovarian
OVCAR-3 ovarian = tested on: OVCAR-3 ovarian
HS 578T breast = tested on: HS 578T breast
NCI/ADR-RES ovarian = tested on: NCI/ADR-RES ovarian

SMILES | growth (SR leukemia) | growth (RPMI-8226 leukemia) | growth (OVCAR-8 ovarian) | growth (OVCAR-5 ovarian) | growth (OVCAR-4 ovarian) | growth (SK-OV-3 ovarian) | growth (IGROV1 ovarian) | growth (OVCAR-3 ovarian) | growth (HS 578T breast) | growth (NCI/ADR-RES ovarian)
NS(=O)(=O)c1ccc(CCN2C(=O)c3cc(Cl)c(Cl)cc3C2=O)cc1 | 96% | 104% | 106% | 108% | 104% | 113% | 107% | 109% | 108% | 105%
COc1cc2nc(-c3ccc(Cl)cc3)cc(OCCCN3CCOCC3)c2cc1OC | 12.9% | 20.4% | 42.7% | 42.8% | 70.4% | 68.4% | 35.6% | 77.8% | 76.4% | 44.6%
CNCCOc1nc2c3cnccc3cc(-c3cc(OC)c(OC)c(OC)c3)c2c2ccncc12 | -18.2% (active) | -32% (active) | -37.3% (active) | -9.07% (active) | -2.03% (active) | -33.9% (active) | -16.3% (active) | 1.62% (active) | -25.7% (active) | -27.9% (active)
N#CC1C(C#N)C2c3ccccc3C=CN2C1C(=O)c1ccc(Br)cc1 (stereo not given) | 99.9% | 110% | 94.9% | 98% | 54.3% | 108% | 102% | 109% | 103% | 94.7%
C=C1C(=O)O[C@H]2[C@H]1CC/C(CNC(=O)C(C)c1ccc(CC(C)C)cc1)=C\CC[C@@]1(C)O[C@@H]21 (stereo not given in full) | 8.13% (active) | -21% (active) | -32.5% (active) | 57.3% | 29.3% | 88.1% | -36% (active) | -87.9% (active) | 25.4% | 55.3%
O=C(CSc1nc2sc3c(c2c(=O)n1-c1ccc(Cl)cc1)CCCC3)Nc1nc(-c2cccc(Br)c2)cs1 | 80.6% | 96.4% | 68.1% | 75.7% | 72.9% | 94.2% | 72.6% | 89% | 72.6% | 80.5%
Cc1cc(C(=O)/C=C/c2ccc[nH]2)ccc1-n1ccc(C(F)(F)F)n1 | 28.4% | -40.1% (active) | 85.6% | 95.8% | 74.7% | 129% | 92.3% | 4.46% (active) | 94.3% | 89.3%
C=C(C)[C@@H]1CC[C@]2(C(=O)N[C@@H](Cc3ccccc3)C(=O)OC)CC[C@]3(C)[C@H](CC[C@@H]4[C@@]5(C)CCC(=O)C(C)(C)[C@@H]5CC[C@]43C)[C@@H]12 | 85.3% | 85.2% | 100% | 97.9% | 73.5% | 98.8% | 88.7% | 72.7% | 96.4% | 99.1%
Fc1ccc(-c2cn3c(nc4ccccc43)c(-c3ccccc3)n2)cc1 | 91.5% | 111% | 73.7% | 111% | 67.1% | 105% | 81.8% | 111% | 76.7% | 89.3%
O=C1c2c(c3c4cccc(F)c4[nH]c3c3ccc4ccccc4c23)C(=O)N1O | 7.28% (active) | 0.257% (active) | 42.2% | 103% | 56.6% | 75.5% | 35.2% | 36% | 62.1% | 64.2%
C[C@H](c1nc2ccc(N)cc2[nH]1)[C@H]1CC[C@H]2[C@@H]3CCC4=CC(=O)CC[C@]4(C)[C@H]3CC[C@]12C | 44.4% | 64.5% | 91.4% | 102% | 88.1% | 91.2% | 85.1% | 91.5% | 87.3% | 89%
c1ccc(Cn2cnc3ccc(-c4nc(-c5ccc6c(c5)ncn6C5CCCCC5)cn5ccnc45)cc32)cc1 | 5.45% (active) | -41.2% (active) | 2.45% (active) | -29% (active) | 16.8% | -22.2% (active) | 5.81% (active) | -35.7% (active) | 0.386% (active) | 0.531% (active)
Cn1nc(CC#N)c2c(=N)n(N)cnc21 | 93.4% | 117% | 104% | 93.5% | 114% | 99.8% | 103% | 112% | 114% | 113%
CCN(CC)c1ccc(/C=N/NC(=O)CSc2nc3ccccc3c(=O)n2CCc2ccc(S(N)(=O)=O)cc2)c(O)c1 | 13.8% | -31.5% (active) | 8.51% (active) | 47.7% | 19.7% | 41.1% | 13.7% | 1.89% (active) | 46.3% | 82.6%
CCCCC[n+]1ccc(SCC(=O)N(C)c2ccc(Oc3ccccc3)cc2)c2ccccc21 | 84.5% | 66.2% | 98.4% | 105% | 92.6% | 101% | 117% | 90.9% | 109% | 104%
Nc1nc(Nc2ccccc2SSc2ccccc2Nc2nc(N)nc(-c3ccc(C(F)(F)F)cc3)n2)nc(-c2ccc(C(F)(F)F)cc2)n1 | -5.23% (active) | 43.6% | 56% | 104% | 82% | 104% | 69.7% | 80.5% | 78.7% | 56.4%
CC1(C)NCCC[C@]2(C)[C@H]3CC(=O)[C@H]4[C@@H]5C[C@](C)(CO)CC[C@]5(C)CC[C@@]4(C)[C@]3(C)CC[C@@H]12 | 82% | 95% | 114% | 98.3% | 92% | 110% | 98.1% | 89.8% | 99.4% | 105%
Nc1n[nH]c2cccc(C#Cc3cccc(C(=O)Nc4cc(CN5CCOCC5)cc(C(F)(F)F)c4)c3)c12 | 35.6% | 12.9% | 28.9% | 34.3% | 33.1% | 82.9% | 7.98% (active) | 46.7% | 10.2% | 42.1%
CN1CCC(=C(c2ccccc2)c2ccccc2)C(c2ccccc2)C1 (stereo not given) | 96.5% | 103% | 99.3% | 90% | 104% | 115% | 81.7% | 113% | 103% | 83.4%
C=C1C(=O)O[C@H]2[C@H]1CC/C(COC(=O)NCc1c[nH]c3ccc(F)cc13)=C\CC[C@@]1(C)O[C@@H]21 | 13% | -24.4% (active) | 0.654% (active) | -30.6% (active) | 11.9% | 93.7% | -46.7% (active) | -75.6% (active) | 50% | 59.7%
Cn1ccc2c1CC1CN(Cc3ccco3)C(=O)C1C2C(=O)O (stereo not given) | 107% | 109% | 106% | 95% | 99.5% | 109% | 104% | 103% | 98.7% | 99%
CCC(=O)Oc1ccc(/C(=C(\C)c2ccccc2)c2ccc(OCCN3CCCCC3)cc2)cc1 | 20.3% | 62.9% | 81.6% | 90.9% | 80.6% | 75.5% | 93.8% | 84.3% | 72.9% | 74.8%
O=C(CCN1CCCC1)c1ccc([N+](=O)[O-])cc1 | 98% | 92.7% | 101% | 102% | 102% | 101% | 105% | 104% | 112% | 100%
O=c1ccc(-c2nc(N3CCOCC3)c3ccccc3n2)c[nH]1 | 100% | 101% | 110% | 83.2% | 94.2% | 105% | 107% | 101% | 62.5% | 96.9%
O=C(Nc1ccc(F)cc1)Nc1ccc(NC(=O)c2cc(Cl)nc3ccccc23)cc1 | 74.1% | 26.5% | 42.9% | 92.9% | 51.2% | 59.8% | 52.6% | 12.2% | 9.05% (active) | 99.7%
